Compounds without any hit were thinned out: in the full panel of roughly 79,000, 15% have a hit. Activity calls are given as the source filed them. Cut-off read from the data, not from the text of the source: active = growth inhibition above about 70%; inactive = the rest.
Assay: NCI Yeast Anticancer Drug Screen. Data for the sgs1 mgt1 strain (AID 161);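 note: 0% = growth of cultures given vehicle only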
Details: S. cerevisiae sgs1 mgt1 strain, at 50.0 µM, active compounds read high
Method in brief: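 Percent growth inhibition was derived by comparing compound-exposed mutant yeast with vehicle-exposed cultures. The strain carries alterations in DNA damage repair.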

SMILES | growth inhibition
CCOC(=O)C[P+](c1ccc(C)cc1)(c1ccc(C)cc1)c1ccc(C)cc1 | 95.8% (active)
O=C(NCCl)Nc1ccccc1 | 67.9% (inactive)
O=c1[nH]c2ccccc2c2cccc(F)c12 | 94.8% (active)
O=C(c1c(F)c(F)c(F)c(F)c1F)N1CCN(C(=O)c2c(F)c(F)c(F)c(F)c2F)C1=S | 90.9% (active)
O=C(CNS(=O)(=O)Cc1ccccc1)NCC(=O)NNc1ccccc1 | 58.2% (inactive)
CC1(C)C(=O)N(CCCCCCN2C(=O)C(C)(C)c3ccccc32)c2ccccc21 | 81.5% (active)
CC(=O)Nc1cccc2c1ccc1ccc3ccccc3c12 | 71.2% (active)
COc1ccc(-c2noc(=O)c3ccccc23)cc1 | 3.4% (inactive)
c1ccc([B-](c2ccccc2)(c2ccccc2)c2ccccc2)cc1 | 98.2% (active)
CCc1cccc(C)c1N1C(=O)C(=O)C(c2nc3ccccc3o2)/C(=N\NS(=O)(=O)c2ccc(C)cc2)C1=O (stereo not drawn) | 4.4% (inactive)
Cc1ccc(-[n+]2cc([O-])on2)cc1 | -5.5% (inactive)
CCOC(=O)C(Cc1cn(S(=O)(=O)c2ccccc2)c2ccccc12)(NC(C)=O)C(=O)OCC | 70% (active)
CC(=O)N1C=C2CCC3c4ccccc4NC3C2CC1 (stereo not drawn) | 34.5% (inactive)
O=c1cccccc1[O-].O=c1cccccc1[O-].O=c1cccccc1[O-].[Ce+3] | 85% (active)
CC(=O)OC(C#N)CC(C)(C)/[N+]([O-])=[N+](\[O-])C(C)(C)CC(C#N)OC(C)=O (stereo not drawn) | 77.3% (active)
O=C(O)C1(Cc2ccc3c(c2)CCC3)Cc2cc3c(cc2C1)CCC3 | 77.8% (active)
COC(=O)C12OCC34C(CC5C(C)C6=CC(=O)OC6=CC5(C)C3C(O)C1O)OC(=O)C(OC(C)=O)C24 (stereo not drawn) | 92.2% (active)
O=S(=O)(c1cc(Cl)ccc1Cl)N1CCc2ccccc2C1 | 25.6% (inactive)
CSC(=S)n1nc(-c2cccs2)c(N=Nc2ccc(Cl)cc2)c1C(F)(F)F | 46.5% (inactive)
O=[N+]([O-])C1=Cc2ccccc2S(=O)(=O)CC1 | 92.7% (active)

SMILES | growth inhibition
COc1ccc(/C=N/n2c(C)nc3c(sc(=S)n3-c3ccccc3)c2=O)cc1 | 11.4% (inactive)
Fc1ccc(NC(=S)SCc2ccccc2)cc1F | 99.2% (active)
O=[N+]([O-])c1cccc2c1[nH]c1c(-c3ccccc3)nccc12 | 81% (active)
CCOC(=O)CC(=O)/C=C/c1ccncc1 | -5.25% (inactive)
c1ccc([P+](c2ccccc2)(c2ccccc2)C2CCCC2)cc1 | 97.6% (active)
COc1cc(Cc2n[nH]c(=S)n2-c2ccccc2)c(S(N)(=O)=O)cc1OC | -2.75% (inactive)
CCCCCN(CCCCC)CCNc1ccc(C)c2sc3ccccc3c(=O)c12 | 98.2% (active)
COC(=O)[C@@]12OC[C@]34[C@H]([C@@H](O)[C@@H]1O)[C@@]1(C)CC(=O)C(O)=C(C)[C@@H]1C[C@H]3OC(=O)[C@H](OC(=O)C(Cc1ccccc1)NC(=O)OC(C)(C)C)[C@@H]24 (stereo partly drawn) | 86.8% (active)
CC(=O)Nc1ccc(C(=O)C(C)Br)cc1 (stereo not drawn) | 80.5% (active)
COc1ccc2c(c1)[n+]([O-])c(C(N)=O)c(N)[n+]2[O-] | 99.3% (active)
Cc1c2c(c(C)c3c4c(oc13)CCCC4)C=NCC2 | 25% (inactive)
CC1C(C(=O)O)CC([N+](=O)[O-])C(Cl)C1[N+](=O)[O-] (stereo not drawn) | 82.1% (active)
CCN(CC)c1ccc(N=C2C=C(C(=O)Nc3cccc(Cl)c3)C(=O)c3ccccc32)c(C)c1 | -9.25% (inactive)
C[N+](C)(C)CCN(Cc1cccs1)c1ccccn1 | -37.8% (inactive)
O=C(c1ccccc1)c1c(CO[N+](=O)[O-])n([O-])c2ccccc2[n+]1=O | 98.3% (active)
CCC[C@H]1[C@H](CCC)[C@@]2(OC(=O)C3=C2CCC=C3)[C@]12OC(=O)C1=C2CCC=C1 | 92% (active)
O=C(CC(=O)c1ccccc1NC1=Cc2ccccc2C(=O)C1=O)C(=O)NC1=C(Cl)C(=O)c2ccccc2C1=O | 85.7% (active)
C=CC[P+](CC[P+](CC=C)(c1ccccc1)c1ccccc1)(c1ccccc1)c1ccccc1 | 16.6% (inactive)
NCC1CCNCC1 | -15.2% (inactive)

Assay: NCI Yeast Anticancer Drug Screen. Data for the cln2 rad14 strain (AID 165);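 note: 0% = growth equal to vehicle treated cultures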
Details: S. cerevisiae cln2 rad14 strain, at 5.0 µM (retest, dose inferred, filed as 0.5), active compounds read high
Method in brief: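 Readout is yeast growth inhibition versus vehicle-treated controls, using a strain with cln2 and rad14 alterations exposed to compound.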

SMILES | growth inhibition
CCOC(=O)C[P+](c1ccc(C)cc1)(c1ccc(C)cc1)c1ccc(C)cc1 | 2% (inactive)
O=C(NCCl)Nc1ccccc1 | 1% (inactive)
O=c1[nH]c2ccccc2c2cccc(F)c12 | 4% (inactive)
O=C(c1c(F)c(F)c(F)c(F)c1F)N1CCN(C(=O)c2c(F)c(F)c(F)c(F)c2F)C1=S | 8% (inactive)
O=C(CNS(=O)(=O)Cc1ccccc1)NCC(=O)NNc1ccccc1 | 12% (inactive)
CC1(C)C(=O)N(CCCCCCN2C(=O)C(C)(C)c3ccccc32)c2ccccc21 | -11% (inactive)
CC(=O)Nc1cccc2c1ccc1ccc3ccccc3c12 | -12% (inactive)
COc1ccc(-c2noc(=O)c3ccccc23)cc1 | 4% (inactive)
c1ccc([B-](c2ccccc2)(c2ccccc2)c2ccccc2)cc1 | 4% (inactive)
CCc1cccc(C)c1N1C(=O)C(=O)C(c2nc3ccccc3o2)/C(=N\NS(=O)(=O)c2ccc(C)cc2)C1=O (stereo not drawn) | 8% (inactive)
Cc1ccc(-[n+]2cc([O-])on2)cc1 | -3% (inactive)
CCOC(=O)C(Cc1cn(S(=O)(=O)c2ccccc2)c2ccccc12)(NC(C)=O)C(=O)OCC | 15% (inactive)
CC(=O)N1C=C2CCC3c4ccccc4NC3C2CC1 (stereo not drawn) | -51% (inactive)
O=c1cccccc1[O-].O=c1cccccc1[O-].O=c1cccccc1[O-].[Ce+3] | 16% (inactive)
CC(=O)OC(C#N)CC(C)(C)/[N+]([O-])=[N+](\[O-])C(C)(C)CC(C#N)OC(C)=O (stereo not drawn) | 14% (inactive)
O=C(O)C1(Cc2ccc3c(c2)CCC3)Cc2cc3c(cc2C1)CCC3 | -1% (inactive)
COC(=O)C12OCC34C(CC5C(C)C6=CC(=O)OC6=CC5(C)C3C(O)C1O)OC(=O)C(OC(C)=O)C24 (stereo not drawn) | 64% (inactive)
O=S(=O)(c1cc(Cl)ccc1Cl)N1CCc2ccccc2C1 | -1% (inactive)
CSC(=S)n1nc(-c2cccs2)c(N=Nc2ccc(Cl)cc2)c1C(F)(F)F | 14% (inactive)
O=[N+]([O-])C1=Cc2ccccc2S(=O)(=O)CC1 | -8% (inactive)

SMILES | growth inhibition
COc1ccc(/C=N/n2c(C)nc3c(sc(=S)n3-c3ccccc3)c2=O)cc1 | -15% (inactive)
Fc1ccc(NC(=S)SCc2ccccc2)cc1F | -6% (inactive)
O=[N+]([O-])c1cccc2c1[nH]c1c(-c3ccccc3)nccc12 | 0% (inactive)
CCOC(=O)CC(=O)/C=C/c1ccncc1 | 3% (inactive)
c1ccc([P+](c2ccccc2)(c2ccccc2)C2CCCC2)cc1 | -3% (inactive)
COc1cc(Cc2n[nH]c(=S)n2-c2ccccc2)c(S(N)(=O)=O)cc1OC | 0% (inactive)
CCCCCN(CCCCC)CCNc1ccc(C)c2sc3ccccc3c(=O)c12 | 5% (inactive)
COC(=O)[C@@]12OC[C@]34[C@H]([C@@H](O)[C@@H]1O)[C@@]1(C)CC(=O)C(O)=C(C)[C@@H]1C[C@H]3OC(=O)[C@H](OC(=O)C(Cc1ccccc1)NC(=O)OC(C)(C)C)[C@@H]24 (stereo partly drawn) | 33% (inactive)
CC(=O)Nc1ccc(C(=O)C(C)Br)cc1 (stereo not drawn) | 24% (inactive)
COc1ccc2c(c1)[n+]([O-])c(C(N)=O)c(N)[n+]2[O-] | 31% (inactive)
Cc1c2c(c(C)c3c4c(oc13)CCCC4)C=NCC2 | -46% (inactive)
CC1C(C(=O)O)CC([N+](=O)[O-])C(Cl)C1[N+](=O)[O-] (stereo not drawn) | 15% (inactive)
CCN(CC)c1ccc(N=C2C=C(C(=O)Nc3cccc(Cl)c3)C(=O)c3ccccc32)c(C)c1 | -4% (inactive)
C[N+](C)(C)CCN(Cc1cccs1)c1ccccn1 | -27% (inactive)
O=C(c1ccccc1)c1c(CO[N+](=O)[O-])n([O-])c2ccccc2[n+]1=O | 10% (inactive)
CCC[C@H]1[C@H](CCC)[C@@]2(OC(=O)C3=C2CCC=C3)[C@]12OC(=O)C1=C2CCC=C1 | -7% (inactive)
O=C(CC(=O)c1ccccc1NC1=Cc2ccccc2C(=O)C1=O)C(=O)NC1=C(Cl)C(=O)c2ccccc2C1=O | 16% (inactive)
C=CC[P+](CC[P+](CC=C)(c1ccccc1)c1ccccc1)(c1ccccc1)c1ccccc1 | -5% (inactive)
NCC1CCNCC1 | 0% (inactive)

— PubChem BioAssay (NCI)
